The source made the active and inactive calls.
Tests used:
Albumin (Bos taurus) = Albumin (Bos taurus) (UniProt P02769); experiment: bovine serum albumin binders on microarray, profiling panel, artefact control for SMM control protein annotation, biochemical, small-molecule microarray, Alexa647 label, 635/667 nm fluorescence (AID 1118); settings: BSA-A647 binding, fluorescence 635 nm, higher = more signal;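 also: score merges 667 nm emission intensity and signal-to-noise per printed compound spot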
Sequence of Albumin (Bos taurus) (P02769 whole entry, looked up): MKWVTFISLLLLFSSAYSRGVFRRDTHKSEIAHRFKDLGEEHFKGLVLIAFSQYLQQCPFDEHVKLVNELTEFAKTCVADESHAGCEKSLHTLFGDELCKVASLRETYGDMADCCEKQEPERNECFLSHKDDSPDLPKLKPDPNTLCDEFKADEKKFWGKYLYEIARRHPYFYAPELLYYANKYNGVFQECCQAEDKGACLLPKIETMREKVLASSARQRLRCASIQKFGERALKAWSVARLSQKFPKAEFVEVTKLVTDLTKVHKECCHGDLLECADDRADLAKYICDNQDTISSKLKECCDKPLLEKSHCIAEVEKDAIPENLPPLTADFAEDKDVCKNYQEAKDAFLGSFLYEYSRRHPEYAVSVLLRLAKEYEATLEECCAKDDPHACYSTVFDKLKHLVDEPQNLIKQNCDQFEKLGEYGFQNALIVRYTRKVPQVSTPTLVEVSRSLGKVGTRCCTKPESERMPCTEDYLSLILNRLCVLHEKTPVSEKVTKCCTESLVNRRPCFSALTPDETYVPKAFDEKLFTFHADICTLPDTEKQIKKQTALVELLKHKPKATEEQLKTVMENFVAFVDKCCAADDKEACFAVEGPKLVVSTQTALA

[1] = small-molecule microarray binders of probe aXIP, primary screen, biochemical, NeuroSMM set, 635/667 nm fluorescence (AID 1119); settings: higher = more signal, called active from +8 up or from −8 down;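 also: probe is the protein aXip251-270 applied at 1 µg/mL to compound-printed slides; binding of probe to printed compounds measured as 667 nm fluorescence plus signal to noise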
[2] = small-molecule binders of probe aNOTCH3, primary screen, biochemical, small-molecule microarray, 635/667 nm fluorescence (AID 1120); settings: higher = more signal;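 also: probe is a biotin-tagged antibody raised against NOTCH3 rather than NOTCH3 protein; score merges spot fluorescence near 667 nm with spot signal to noise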
[3] = small-molecule binders of probe aNOTCH2, primary screen, biochemical, small-molecule microarray, 635/667 nm fluorescence (AID 1121); settings: higher = more signal;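 also: score merges feature fluorescence read at 667 nm with its signal to noise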
[4] = molecular target: Carbonic anhydrase 2 (Homo sapiens) (UniProt P00918); experiment: CAII small-molecule binders, profiling panel, biochemical, small-molecule microarray, Alexa647-labelled CAII (AID 1122); settings: CAII-A647 binding fluorescence, higher = more signal
[5] = COS7 lysate on small-molecule microarray, probe aHis, 635 nm (AID 1123); settings: COS7 cell lysate, fluorescence, higher = more signal;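 also: z-score combines 667nm fluorescence intensity with signal-to-noise per printed compound spot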
[6] = compound binding in COS7 lysate, probe aLAP1, primary screen, cell lysate, small-molecule microarray (AID 1124); settings: probe aLAP1, fluorescence, higher = more signal;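 also: lysate comes from COS7 cells expressing LAP1 and is applied at 0.3 µg/mL; score merges spot fluorescence near 667 nm with signal-to-noise over triplicate slides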
Sam68 (KHDRBS1) = experiment: Sam68 small-molecule binders, primary screen, biochemical, small-molecule microarray, 635 nm fluorescence (AID 1125); settings: small-molecule microarray binding, higher = more signal;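 also: score merges 667 nm channel intensity with signal to noise over triplicate slides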
[7] = tested on: Chordin-like protein 2 (CHRDL2); experiment: CHRDL2 small-molecule binders, primary screen, biochemical, small-molecule microarray, 635 nm fluorescence (AID 1126); settings: small-molecule microarray binding, fluorescence 635 nm; higher = more signal;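 also: printed compound slides probed with Chrdl2 protein at 4 µg/mL for 1 h at 4 C; score merges 667 nm emission intensity with signal to noise over three replicate slides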
[8] = molecular target: Concanavalin-A (Canavalia ensiformis) (UniProt P02866); experiment: ConA small-molecule binders, primary screen, artefact control for SMM control protein annotation, biochemical, small-molecule microarray, Alexa647 label, 635 nm (AID 1127); settings: ConA-A647 binding fluorescence, higher = more signal;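 also: z combines 667 nm emission intensity with signal-to-noise across three replicate slides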
Sequence of Concanavalin-A (Canavalia ensiformis) (P02866 whole entry, looked up): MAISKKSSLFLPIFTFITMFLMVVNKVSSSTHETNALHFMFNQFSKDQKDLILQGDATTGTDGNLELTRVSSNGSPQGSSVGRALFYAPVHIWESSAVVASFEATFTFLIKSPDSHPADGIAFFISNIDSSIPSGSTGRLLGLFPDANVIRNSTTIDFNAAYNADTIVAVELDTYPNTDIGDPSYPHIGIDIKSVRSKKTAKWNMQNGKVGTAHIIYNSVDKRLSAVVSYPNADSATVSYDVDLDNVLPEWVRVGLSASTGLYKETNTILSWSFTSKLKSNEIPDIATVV

[9] = anti-His antibody binders, primary screen, artefact control for SMM control protein annotation, biochemical, small-molecule microarray, 635 nm fluorescence (AID 1128); settings: anti-His Alexa647 antibody binding, higher = more signal;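 also: score merges feature fluorescence with signal-to-noise for each printed compound spot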
[10] = tested on: Human papillomavirus type 1a E7 protein (residues 1-88); experiment: HPV1a E7 small-molecule binders, primary screen, biochemical, small-molecule microarray, residues 1-88, 635 nm (AID 1129); settings: small-molecule microarray binding, fluorescence 635 nm; higher = more signal
[11] = molecular target: Focal adhesion kinase 1 (Homo sapiens) (UniProt Q05397); experiment: small-molecule microarray binders of FAK, primary screen, biochemical, 635/667 nm fluorescence, BSA, DTT (AID 1130); settings: PTK2 binding, 635 nm fluorescence, higher = more signal;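 also: composite of spot emission at 667 nm and signal to noise over triplicate slides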
Sequence of Focal adhesion kinase 1 (Homo sapiens) (Q05397 whole entry, looked up): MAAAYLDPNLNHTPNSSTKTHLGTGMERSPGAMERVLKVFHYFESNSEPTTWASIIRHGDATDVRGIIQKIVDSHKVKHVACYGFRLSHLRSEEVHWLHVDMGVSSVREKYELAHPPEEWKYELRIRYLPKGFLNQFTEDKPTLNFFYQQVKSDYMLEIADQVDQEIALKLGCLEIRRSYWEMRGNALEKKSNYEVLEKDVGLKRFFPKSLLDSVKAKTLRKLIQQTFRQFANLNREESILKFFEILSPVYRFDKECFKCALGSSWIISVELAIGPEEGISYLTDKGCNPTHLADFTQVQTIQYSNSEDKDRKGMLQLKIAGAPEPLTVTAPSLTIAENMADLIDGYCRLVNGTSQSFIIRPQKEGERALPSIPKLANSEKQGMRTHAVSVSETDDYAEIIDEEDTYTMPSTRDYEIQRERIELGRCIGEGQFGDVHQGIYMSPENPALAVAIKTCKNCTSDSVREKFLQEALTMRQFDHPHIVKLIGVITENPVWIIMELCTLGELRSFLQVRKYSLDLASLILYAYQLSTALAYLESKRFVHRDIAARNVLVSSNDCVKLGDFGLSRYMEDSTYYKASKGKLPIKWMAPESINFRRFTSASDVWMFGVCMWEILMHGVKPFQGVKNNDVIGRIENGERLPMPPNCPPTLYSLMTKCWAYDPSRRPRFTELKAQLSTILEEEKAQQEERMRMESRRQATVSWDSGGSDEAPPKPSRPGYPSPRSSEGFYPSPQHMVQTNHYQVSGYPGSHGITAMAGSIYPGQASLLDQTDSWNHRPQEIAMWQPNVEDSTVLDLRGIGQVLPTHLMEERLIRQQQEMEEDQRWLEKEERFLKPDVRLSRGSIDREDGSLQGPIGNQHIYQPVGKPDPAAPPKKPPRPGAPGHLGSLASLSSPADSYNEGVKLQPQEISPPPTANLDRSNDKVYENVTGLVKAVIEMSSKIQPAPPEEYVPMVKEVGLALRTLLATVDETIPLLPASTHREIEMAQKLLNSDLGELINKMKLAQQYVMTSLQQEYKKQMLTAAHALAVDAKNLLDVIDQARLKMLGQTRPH

[12] = tested on: Fibrinogen (Alexa647-labelled); experiment: fibrinogen binders on compound microarrays, profiling panel, artefact control for SMM control-protein annotation, biochemical, small-molecule microarray, 635/667 nm fluorescence (AID 1131); settings: fibrinogen-A647 binding fluorescence, higher = more signal;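 also: z-score merges 667 nm fluorescence with per-spot signal-to-noise over triplicate slides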
[13] = molecular target: Follistatin (Homo sapiens) (UniProt P19883); experiment: follistatin binders on small-molecule microarrays, primary screen, biochemical, small-molecule microarray, 635/667 nm fluorescence (AID 1132); settings: FST binding, 635 nm fluorescence, higher = more signal
Sequence of Follistatin (Homo sapiens) (P19883 whole entry, looked up): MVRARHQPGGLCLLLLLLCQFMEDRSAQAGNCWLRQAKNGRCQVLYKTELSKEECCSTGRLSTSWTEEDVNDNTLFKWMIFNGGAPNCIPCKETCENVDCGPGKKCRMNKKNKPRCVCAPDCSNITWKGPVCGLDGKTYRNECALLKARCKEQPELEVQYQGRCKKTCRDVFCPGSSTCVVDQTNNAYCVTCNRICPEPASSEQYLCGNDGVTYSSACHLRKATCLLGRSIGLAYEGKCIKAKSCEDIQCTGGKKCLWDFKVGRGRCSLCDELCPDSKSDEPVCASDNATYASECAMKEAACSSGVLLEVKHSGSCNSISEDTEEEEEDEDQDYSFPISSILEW

[14] = molecular target: Fibroblast growth factor 2 (Homo sapiens) (UniProt P09038); experiment: FGF2 binders on small-molecule microarrays, primary screen, biochemical, small-molecule microarray, 635/667 nm fluorescence (AID 1133); settings: small-molecule microarray binding, FGF2, fluorescence 635/667; higher = more signal
Sequence of Fibroblast growth factor 2 (Homo sapiens) (P09038 whole entry, looked up): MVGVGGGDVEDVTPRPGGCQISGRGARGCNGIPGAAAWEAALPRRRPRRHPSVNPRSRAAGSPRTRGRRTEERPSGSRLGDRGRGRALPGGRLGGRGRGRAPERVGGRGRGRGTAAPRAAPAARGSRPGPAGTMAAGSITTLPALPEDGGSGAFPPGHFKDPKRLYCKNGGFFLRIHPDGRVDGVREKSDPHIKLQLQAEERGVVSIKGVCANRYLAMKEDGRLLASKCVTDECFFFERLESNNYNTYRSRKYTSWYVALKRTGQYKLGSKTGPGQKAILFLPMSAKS

[15] = mitochondrial membrane potential change in A549 cells, profiling panel, cell-based, JC-1 fluorescence, basal, 24 h, 100 nL (AID 1138); settings: higher = more signal;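 also: A549 lung adenocarcinoma cells under basal conditions with no added stimulus; test concentration not given here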
Lefty1 = Lefty1 binders on small-molecule microarrays, primary screen, biochemical, small-molecule microarray, 635/667 nm fluorescence (AID 1139); settings: small-molecule microarray binding, fluorescence 635/667; higher = more signal
[16] = tested on: wheat germ agglutinin (Triticum aestivum), Alexa647-labelled; experiment: wheat germ agglutinin binders on compound microarrays, profiling panel, artefact control for SMM control-protein annotation, biochemical, small-molecule microarray, 635/667 nm fluorescence (AID 1140); settings: WGA-A647 binding, 635 nm fluorescence, higher = more signal;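 also: score merges 667 nm feature emission with signal to noise over triplicate slides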
[17] = molecular target: Luciferin 4-monooxygenase (Photinus pyralis) (UniProt P08659); experiment: firefly luciferase enzyme inhibitors, primary screen, biochemical, luminescence, purified enzyme, 2006 set (AID 1141); settings: SteadyGlo luminescence, 30 min, higher = more signal, called active from +8 up or from −8 down;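 also: cell-free assay with purified firefly luciferase at 100 ng per well in PBS; test concentration not given here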
Sequence of Luciferin 4-monooxygenase (Photinus pyralis) (P08659 whole entry, looked up): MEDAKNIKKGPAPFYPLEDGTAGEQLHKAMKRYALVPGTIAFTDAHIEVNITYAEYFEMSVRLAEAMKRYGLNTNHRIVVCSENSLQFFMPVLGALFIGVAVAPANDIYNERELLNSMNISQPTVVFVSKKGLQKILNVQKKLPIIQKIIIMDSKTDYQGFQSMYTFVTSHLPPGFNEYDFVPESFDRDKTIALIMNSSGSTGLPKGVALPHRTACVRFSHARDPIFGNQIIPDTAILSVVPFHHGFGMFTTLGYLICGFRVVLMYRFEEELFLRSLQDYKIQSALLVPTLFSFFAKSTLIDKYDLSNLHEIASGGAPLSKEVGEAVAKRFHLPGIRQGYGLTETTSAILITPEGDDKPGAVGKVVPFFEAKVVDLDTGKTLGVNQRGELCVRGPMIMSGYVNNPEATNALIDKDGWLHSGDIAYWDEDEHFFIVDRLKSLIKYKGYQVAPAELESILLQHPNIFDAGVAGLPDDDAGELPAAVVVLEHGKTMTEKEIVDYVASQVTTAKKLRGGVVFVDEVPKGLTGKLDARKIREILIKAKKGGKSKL

Row | SMILES | composite z-score (Albumin (Bos taurus)) | composite Z-score [1] | composite z-score [2] | composite z-score [3] | composite z-score [4] | composite z-score [5] | composite z-score [6] | composite z-score (Sam68 (KHDRBS1)) | composite z-score [7] | composite z-score [8] | composite z-score [9] | composite z-score [10] | composite z-score [11] | composite z-score [12] | composite z-score [13] | composite z-score [14] | z-score [15] | composite z-score (Lefty1) | composite z-score [16] | z-score [17]
1 | COc1cccc(C[C@H]2C[C@@H](CO[Si](C(C)C)(C(C)C)C(C)C)N3C(=O)[C@]4(C(C)=O)O[C@]23[C@H]2C(=O)N(C)C(=O)[C@H]24)c1 | 0.614 | -0.12 (inactive) | -0.0647 | -0.148 | -0.0064 | 0.0217 | -0.274 | 1.14 | 0.403 | 0.98 | 0.786 | 1.04 | 0.353 | 0.674 | 0.9 | 0.865 | 1.51 | 1.19 | 0.425 | 0.216 (inactive)
2 | CC1CC/C=C\[C@H]2OC34C=CCN(c5ccc(Cl)cc5)C(=O)[C@H]3N(C(CO)C(C)C)C(=O)[C@]4(C)C2C(=O)O1 (stereo not given in full) | 0.788 | -0.0965 (inactive) | -0.28 | -0.174 | 0.859 | 0.253 | 0.438 | -0.932 | -0.169 | -0.983 | 0.776 | -0.512 | -0.432 | -0.787 | -0.648 | -0.87 | 0.34 | -0.626 | -0.281 | -0.391 (inactive)
3 | COCCCNC(=O)[C@]1(Cc2ccccc2CN=[N+]=[N-])N=C(c2ccc(OCCCO)cc2)O[C@@H]1c1ccccc1CN=[N+]=[N-] | 0.864 | 0.701 (inactive) | 0.364 | 0.309 | 0.613 | 2.28 | 1.09 | 1.29 | -0.0479 | 1 | 2.28 | 1.2 | 0.11 | 0.954 | 0.701 | 0.244 | 1.28 | -0.449 | 1.02 | -0.107 (inactive)
4 | C[N+](C)(C)CCCCCCNC(=O)[C@@H]1C[C@@H]2C(=O)NCC(=O)N2[C@@H]1c1ccc(O)cc1 | -0.356 | 0.607 (inactive) | 0.0636 | -0.174 | 0.618 | 1.69 | 0.393 | 1.06 | 1.3 | 0.788 | 0.946 | 1.05 | -0.0272 | 0.49 | 1.41 | 1.31 | -0.779 | 1.53 | 0.01 | 0.584 (inactive)
5 | O=[N+]([O-])c1ccc(C[n+]2ccc(-c3ccc(CO)cc3)cc2)o1 | 0.904 | 0.289 (inactive) | -0.0043 | -0.0485 | 0.885 | 1.13 | 1.2 | 0.649 | 0.768 | 0.648 | 1.38 | 0.148 | 0.197 | -0.0943 | 1.34 | 0.59 | -0.93 | 0.362 | 1.17 | -0.208 (inactive)
6 | COC(=O)[C@@]1(Cc2ccc(F)cc2)[C@@H]2[C@@H](CC(=O)[C@H]2CC(=O)C(=O)N2CCCC2)CN1C(=O)c1ccccc1 | 1.08 | 0.304 (inactive) | 0.506 | 0.239 | 0.603 | 3.17 | 0.552 | 1.3 | -0.232 | 1.16 | 0.266 | 1.24 | 1.51 | 0.931 | 0.95 | 0.455 | 0.694 | -1.01 | 0.772 | 2.19 (inactive)
7 | CC(C)N1CC=CC23O[C@@H]4C=CCOC(=O)[C@@H]4[C@H]2C(=O)N(CCCCCCO)[C@@H]3C1=O (stereo not given in full) | 0.771 | 0.714 (inactive) | -0.0697 | -0.0451 | 0.923 | -0.0499 | 1.15 | -0.351 | -1.17 | -0.82 | -0.249 | -0.407 | -0.181 | -1.66 | -0.663 | -1.19 | -0.525 | -0.0359 | 0.666 | 0.287 (inactive)
8 | COCCCNC(=O)[C@@]1(C)c2ccccc2C(=O)N(c2ccc(C)cn2)[C@H]1c1ccc(CO)cc1 | 0.537 | -0.333 (inactive) | -0.463 | -0.135 | 0.789 | -0.317 | 0.406 | -0.225 | -0.889 | -0.731 | -0.545 | -0.454 | -0.193 | -1.03 | -0.0423 | 0.204 | -0.9 | -0.939 | 0.421 | 0.522 (inactive)
9 | CO[C@H]1O[C@H](CO)[C@@H](OC(=O)Nc2cccc(F)c2)[C@H](OC(=O)Nc2ccc3c(c2)OCO3)[C@H]1OC(=O)Nc1ccc2c(c1)OCO2 | 0.445 | 0.859 (inactive) | 0.0225 | -0.0508 | 0.728 | 2.23 | 0.315 | 1.3 | 0.163 | 0.731 | 1.62 | 1.26 | 0.807 | 0.884 | 1.32 | 0.819 | -0.358 | 0.9 | 1.15 | -5.24 (inactive)
10 | COCCCNC(=O)[C@@H]1c2ccccc2C(=O)N(c2ccc(C)cn2)[C@H]1c1ccc(CO)cc1 | -0.767 | 0.567 (inactive) | -0.644 | -0.18 | 0.0072 | -0.908 | -0.721 | -1.42 | -2.03 | -0.482 | -0.346 | -1.11 | -1.24 | -1.04 | -1.25 | -2.41 | -0.758 | -1.03 | 0.0195 | 0.195 (inactive)
11 | COc1ccccc1CN1C(=O)c2ccccc2[C@@H](C(=O)NCC(C)C)[C@@H]1c1ccc(CO)cc1 | -0.325 | 0.0829 (inactive) | -0.236 | -0.0226 | 0.623 | 0.368 | 0.537 | -0.134 | 0.0987 | 0.358 | 0.366 | 1.18 | 0.088 | 0.707 | 1.23 | 1.56 | 0.163 | -0.632 | 0.342 | -0.836 (inactive)

— PubChem BioAssay
